Activity calls are given as the source filed them. The calls were made as follows: active = hit-call score of the fitted dose curve at least 0.9, where 1 is the maximum; inactive = score below 0.9.
How the values were obtained:
Conditions in all cases: mRNA level, 48 h; actives raise or lower the signal
[1] = read-out: Transforming Growth Factor (TGFA), TGFA (gene 7039); experiment: LTEA_HepaRG_TGFA: Life Technologies and Expression Analysis (LTEA) Assay for Transforming Growth Factor (TGFA) using HepaRG (AID 2283532)
Method in brief: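 Differentiated human HepaRG cells, plated 48 h then switched to serum-free induction medium, were exposed in duplicate for 48 h to 8-point half-log series from 100 uM in 0.5% DMSO. TGFA mRNA measured by qRT-PCR, normalized to ACTB/GAPDH/POLR2A, bidirectional fit versus DMSO.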

[2] = read-out: Transforming Growth Factor (TGFB1), TGFB1 (gene 7040); experiment: LTEA_HepaRG_TGFB1: Life Technologies and Expression Analysis (LTEA) Assay for Transforming Growth Factor (TGFB1) Transporter using HepaRG (AID 2283533)
Method in brief: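 Differentiated HepaRG cells exposed 48 hr in serum-free induction medium to eight half-log concentrations up to 100 uM (0.5% DMSO), duplicate; TGFB1 mRNA by TaqMan qRT-PCR normalised to ACTB, GAPDH, POLR2A; bidirectional fit against DMSO.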

TIMP1, TIMP1 (gene 7076) = experiment: LTEA_HepaRG_TIMP1: Life Technologies and Expression Analysis (LTEA) Assay for TIMP1 using HepaRG (AID 2283534)
Method in brief: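 Differentiated HepaRG cells exposed 48 h in serum-free induction medium, duplicates, eight half-log concentrations from 100 uM in 0.5% DMSO. TIMP1 mRNA by qRT-PCR normalized to ACTB, GAPDH, POLR2A; bidirectional fitting against DMSO.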

[3] = read-out: Tumor necrosis factor receptor 1 (TNFRSF1A), TNFRSF1A (gene 7132); experiment: LTEA_HepaRG_TNFRSF1A: Life Technologies and Expression Analysis (LTEA) Assay for Tumor necrosis factor receptor 1 (TNFRSF1A) using HepaRG (AID 2283535)
Method in brief: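 Differentiated HepaRG cells in serum-free induction medium, exposed 48 h in duplicate to 8 half-log concentrations up to 100 uM in 0.5% DMSO. TNFRSF1A mRNA by Fluidigm TaqMan qRT-PCR, normalized to ACTB, GAPDH, POLR2A; bidirectional fit.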

[4] = read-out: Thyroid Hormone Responsive (THRSP), THRSP (gene 7069); experiment: LTEA_HepaRG_THRSP: Life Technologies and Expression Analysis (LTEA) Assay for Thyroid Hormone Responsive (THRSP) using HepaRG (AID 2283536)
Method in brief: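 Differentiated human HepaRG cells were exposed in duplicate for 48 h in serum-free induction medium to eight concentrations (top 100 uM, half-log steps, 0.5% DMSO). Expression was quantified by TaqMan qRT-PCR, normalized to ACTB, GAPDH and POLR2A, with bidirectional fitting against DMSO.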

[5] = read-out: Cellular tumor antigen p53 (Homo sapiens) (UniProt P04637); experiment: LTEA_HepaRG_TP53: Life Technologies and Expression Analysis (LTEA) Assay for Tumor Protein P53 (TP53) using HepaRG (AID 2283537)
Method in brief: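 Gain or loss of TP53 mRNA signal is scored relative to 0.5% DMSO after 48 h chemical treatment of HepaRG liver cells, tested in duplicate at eight half-log concentrations up to 100 uM.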

[6] = read-out: UDP glucuronosyltransferase (UGT1A1), UGT1A1 (gene 54658); experiment: LTEA_HepaRG_UGT1A1: Life Technologies and Expression Analysis (LTEA) Assay for UDP glucuronosyltransferase (UGT1A1) using HepaRG (AID 2283538)
Method in brief: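 HepaRG cells, 0.5% DMSO vehicle, 48 h exposure in serum-free induction medium to 8-point half-log series topping at 100 uM, in duplicate. UGT1A1 mRNA by Fluidigm qRT-PCR, normalized to ACTB/GAPDH/POLR2A; bidirectional fit versus DMSO.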

[7] = read-out: UDP glucuronosyltransferase (UGT1A6), UGT1A6 (gene 54578); experiment: LTEA_HepaRG_UGT1A6: Life Technologies and Expression Analysis (LTEA) Assay for UDP glucuronosyltransferase (UGT1A6) using HepaRG (AID 2283539)
Method in brief: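 Differentiated HepaRG cells, ~100,000/well, were exposed for 48 h in serum-free induction medium with 0.5% DMSO to 8-point half-log series topping at 100 uM, in duplicate. mRNA measured by Fluidigm TaqMan qRT-PCR, normalized to ACTB, GAPDH and POLR2A.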

[8] = read-out: X-box binding protein 1 (XBP1), XBP1 (gene 7494); experiment: LTEA_HepaRG_XBP1: Life Technologies and Expression Analysis (LTEA) Assay for X-box binding protein 1 (XBP1) using HepaRG (AID 2283540)
Method in brief: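 Differentiated human HepaRG cells in serum-free induction medium exposed 48 h in duplicate to eight half-log concentrations up to 100 uM in 0.5% DMSO. XBP1 mRNA measured by Fluidigm TaqMan qRT-PCR, normalized to ACTB, GAPDH, POLR2A; bidirectional fitting against DMSO.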

[9] = read-out: sulfotransferase 2A1 (SULT2A1), SULT2A1 (gene 6822); experiment: LTEA_HepaRG_SULT2A1: Life Technologies and Expression Analysis (LTEA) Assay for sulfotransferase 2A1 (SULT2A1) using HepaRG (AID 2283531)
Method in brief: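 HepaRG human liver cells, 48 h exposure in serum-free induction medium to 8 half-log concentrations topping at 100 µM (0.5% DMSO), duplicate wells. SULT2A1 mRNA measured by TaqMan qRT-PCR, normalized to ACTB/GAPDH/POLR2A; bidirectional fit against DMSO.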

Measured: AC50

Sequence of Cellular tumor antigen p53 (Homo sapiens) (P04637 whole entry, looked up): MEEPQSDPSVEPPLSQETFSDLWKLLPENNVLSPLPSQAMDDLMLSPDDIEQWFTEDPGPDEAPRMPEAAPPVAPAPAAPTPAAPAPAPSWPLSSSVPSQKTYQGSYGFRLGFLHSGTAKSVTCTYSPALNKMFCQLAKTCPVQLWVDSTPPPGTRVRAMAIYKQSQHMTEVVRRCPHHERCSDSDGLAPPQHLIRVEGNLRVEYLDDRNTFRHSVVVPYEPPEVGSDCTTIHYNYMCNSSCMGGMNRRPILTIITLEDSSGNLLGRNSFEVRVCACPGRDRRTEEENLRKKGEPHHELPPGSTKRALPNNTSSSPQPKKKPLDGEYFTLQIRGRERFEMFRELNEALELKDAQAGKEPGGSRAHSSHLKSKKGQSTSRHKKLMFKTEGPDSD

CCCC(=O)OCC
inactive: [1] | [2] | TIMP1, TIMP1 (gene 7076) | [3] | [4] | [5] | [6] | [7] | [8]

O=P(OC(CCl)CCl)(OC(CCl)CCl)OC(CCl)CCl
inactive: TIMP1, TIMP1 (gene 7076) | [8]
active: [9] 79.1 µM | [2] 62.9 µM | [3] 0.231 µM | [4] 94.4 µM | [5] 86.6 µM | [6] 88.6 µM | [7] 10.1 µM

CCN(C(=O)c1cc(C)cc(OC[C@H](C)Nc2ccncc2)c1)C(C)C
inactive: [1] | [2] | TIMP1, TIMP1 (gene 7076) | [7] | [8]
active: [3] 0.172 µM | [4] 6.4 µM | [5] 9.37 µM | [6] 6.7 µM

CC(C)=CCC/C(C)=C\CO
inactive: [1] | [2] | TIMP1, TIMP1 (gene 7076) | [3] | [4] | [5] | [6] | [7] | [8]

Cc1ccc(C)c(O)c1
inactive: [9] | [2] | TIMP1, TIMP1 (gene 7076) | [3] | [4] | [5] | [6] | [7] | [8]

CCCCC(CC)COC(=O)CCCCCCCCC(=O)OCC(CC)CCCC (stereo not drawn)
inactive: [9] | [2] | TIMP1, TIMP1 (gene 7076) | [3] | [4] | [5] | [6] | [7] | [8]

O=C(O)CC(O)C(=O)O (stereo not drawn)
inactive: [1] | [2] | TIMP1, TIMP1 (gene 7076) | [3] | [4] | [5] | [6] | [7] | [8]

CC(C)=CCCC(C)=CC=O
inactive: [9] | [2] | TIMP1, TIMP1 (gene 7076) | [3] | [4] | [5] | [6] | [7] | [8]

Cc1c(-c2cccnc2)c2ccccc2n1CCCCC(=O)O
inactive: [1] | [2] | TIMP1, TIMP1 (gene 7076) | [3] | [4] | [5] | [6] | [7] | [8]

CCc1cc(SCc2sc(-c3ccc(C(F)(F)F)cc3)nc2CN2CCN(c3ccc(OC)cc3)CC2)ccc1OCC(=O)O
active: [9] 5.72 µM | [2] 28.9 µM | TIMP1, TIMP1 (gene 7076) 94 µM | [3] 5 µM | [5] 7.74 µM | [6] 7.28 µM | [7] 7.77 µM | [8] 94 µM
inactive: [4]

O=C(OC[C@H]1O[C@@H](OC(=O)c2cc(O)c(O)c(OC(=O)c3cc(O)c(O)c(O)c3)c2)[C@H](OC(=O)c2cc(O)c(O)c(OC(=O)c3cc(O)c(O)c(O)c3)c2)[C@@H](OC(=O)c2cc(O)c(O)c(OC(=O)c3cc(O)c(O)c(O)c3)c2)[C@@H]1OC(=O)c1cc(O)c(O)c(OC(=O)c2cc(O)c(O)c(O)c2)c1)c1cc(O)c(O)c(OC(=O)c2cc(O)c(O)c(O)c2)c1
inactive: [3] | [8]
active: [9] 9.46 µM | [2] 2.96 µM | TIMP1, TIMP1 (gene 7076) 15.2 µM | [4] 6.1 µM | [5] 4.95 µM | [6] 4.66 µM | [7] 5.4 µM

CC/C(=C\C(=N/O)C(N)=O)C(C)[N+](=O)[O-] (stereo not drawn)
inactive: [9] | [2] | TIMP1, TIMP1 (gene 7076) | [3] | [4] | [5] | [6] | [7] | [8]

CCn1nc(Cc2ccccc2)cc1C1CCN(C[C@H]2C[C@H](N(C)[C@@H](C(=O)O)C(C)C)C[C@@H]2c2cccc(F)c2)CC1
inactive: [9] | TIMP1, TIMP1 (gene 7076) | [3] | [4] | [5] | [6] | [7] | [8]
active: [2] 73.3 µM

COc1ccc2sc(C(=O)Nc3nnn[nH]3)c(OC(C)C)c2c1
inactive: [2] | TIMP1, TIMP1 (gene 7076) | [8]
active: [9] 78.4 µM | [3] 39 µM | [4] 50 µM | [5] 38.9 µM | [6] 12.9 µM | [7] 50 µM

CC(C)CC(C)(O)C#CC(C)(O)CC(C)C (stereo not drawn)
inactive: [1] | [2] | TIMP1, TIMP1 (gene 7076) | [3] | [4] | [5] | [6] | [7] | [8]

CC[C@H]1OC(=O)[C@H](C)[C@@H](O[C@H]2C[C@@](C)(OC)[C@@H](O)[C@H](C)O2)[C@H](C)[C@@H](O[C@@H]2O[C@H](C)C[C@H](N(C)C)[C@H]2O)[C@](C)(O)C[C@@H](C)C(=O)[C@H](C)[C@@H](O)[C@]1(C)O
active: [6] 8.69 µM
inactive: [9] | [2] | TIMP1, TIMP1 (gene 7076) | [3] | [4] | [5] | [7] | [8]

Nc1nc2ncc(CNc3ccc(C(=O)N[C@@H](CCC(=O)O)C(=O)O)cc3)nc2c(=O)[nH]1
inactive: [9] | [2] | TIMP1, TIMP1 (gene 7076) | [3] | [4] | [5] | [6] | [7] | [8]

Oc1ccc2c(c1)-c1ccccc1C2
active: [4] 13.9 µM | [6] 30.4 µM
inactive: [1] | [2] | TIMP1, TIMP1 (gene 7076) | [3] | [5] | [7] | [8]

C1=CCCC=CCCC=CCC1
inactive: [2] | TIMP1, TIMP1 (gene 7076) | [4] | [5] | [6] | [7] | [8]

O=C1CCC(N2C(=O)c3ccccc3C2=O)C(=O)N1 (stereo not drawn)
inactive: [1] | [2] | TIMP1, TIMP1 (gene 7076) | [3] | [4] | [5] | [6] | [7] | [8]

Cc1ccc(O)cc1
inactive: [2] | TIMP1, TIMP1 (gene 7076) | [3] | [4] | [5] | [6] | [7] | [8]

CC1(C)C(=O)N(Br)C(=O)N1Br
active: [6] 21.4 µM
inactive: [1] | [2] | TIMP1, TIMP1 (gene 7076) | [3] | [4] | [5] | [7] | [8]

CN(C)c1ccc(N=NS(=O)(=O)O)cc1
active: [3] 12.3 µM | [4] 11.1 µM
inactive: [2] | TIMP1, TIMP1 (gene 7076) | [5] | [6] | [7] | [8]

— PubChem BioAssay (EPA / NIEHS)
